{"source": "PubChem BioAssay (NCATS)", "note": "Records with an inconclusive call do not appear. Unmarked numbers belong to inactive results. Activity calls are given as the source filed them. The call rests on the fitted dose curve; in most records, active means well fitted inhibition curve with a large enough effect; inconclusive means small, poorly fitted or top-dose-only effect; inactive means no such curve, though single readings can be large or run the other way. Potency means the concentration at half of the fitted maximal effect."}
{"assay": "qHTS Screen of the MIPE 4.0 Collection Against Ewings Sarcoma (TC32) (AID 1259256); further: nearly all actives have a fitted effect of over 45% in size;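 on viability (percent of control): 100% = DMSO-treated cells and 0% = medium-only wells without cells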", "conditions": "TC32 Ewing sarcoma viability, CellTiter-Glo, 48 h; series mostly up to 45.8 µM; viability (percent of control): at the top concentration", "how_it_was_run": "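Log-phase cells in RPMI with 5% FBS attached for 4 h, then received compounds as a titration for 48 h at 37C, 5% CO2. Viability was read by CellTiter-Glo luminescence and normalized to DMSO and no-cell wells.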"}
{"smiles": "CON=C(C(=O)N[C@@H]1C(=O)N2C(C(=O)O)=C(Cn3ccc(=N)n3CCO)CS[C@H]12)c1csc(N)n1", "viability (percent of control)": "111%"}
{"smiles": "CCc1cc(C(C)=NOCc2ccc(C3CCCCC3)c(C(F)(F)F)c2)ccc1CN1CC(C(=O)O)C1", "viability (percent of control)": "133%"}
{"smiles": "COc1ccc([C@@H]2CNC(=O)C2)cc1OC1CCCC1", "Potency": "1870 nM (active)"}
{"smiles": "N#CC(=Cc1ccc(O)c(O)c1)C(=O)NCc1ccccc1", "Potency": "20900 nM (active)"}
{"smiles": "CC(=O)O[C@]1(C(C)=O)CC[C@H]2[C@@H]3C=C(C)C4=CC(=O)CC[C@]4(C)[C@@H]3CC[C@@]21C", "Potency": "5260 nM (active)"}
{"smiles": "C=CC[C@@H]1C=C(C)C[C@H](C)C[C@H](OC)[C@H]2O[C@@](O)(C(=O)C(=O)N3CCCC[C@H]3C(=O)O[C@H](C(C)=C[C@@H]3CC[C@H](O)[C@H](OC)C3)[C@@H](C)[C@@H](O)CC1=O)[C@@H](C)C[C@@H]2OC", "Potency": "1480 nM (active)"}
{"smiles": "N#CC(=C(N)Sc1ccc(N)cc1)c1ccccc1C(F)(F)F", "Potency": "5260 nM (active)"}
{"smiles": "COc1cc(C)c(Sc2cnc(NC(=O)c3ccc(CNC(C)C(C)(C)C)cc3)s2)cc1C(=O)N1CCN(C(C)=O)CC1", "note": "(stereo not given)", "Potency": "2960 nM (active)"}
{"smiles": "COc1ccc(Nc2cc(-c3cnc(N)nc3)nc(N3CCOCC3)n2)cn1", "Potency": "5260 nM (active)"}
{"smiles": "C[N+]1(C)[C@@H]2C[C@@H](OC(=O)C(O)(c3cccs3)c3cccs3)C[C@H]1[C@@H]1O[C@@H]12", "viability (percent of control)": "117%"}
{"smiles": "CC(=O)N[C@H]1[C@@H]([C@H](O)[C@H](O)CO)OC(C(=O)O)=C[C@@H]1N=C(N)N", "viability (percent of control)": "123%"}
{"smiles": "C=C1C[C@@]2(O)O[C@@]3(C[C@H]2C(C)C)[C@H](C)CC[C@H]13", "viability (percent of control)": "126%"}
{"smiles": "CS(=O)(=O)N1CCc2c(-c3cnc(N)nc3)nc(N3CCOCC3)nc21", "Potency": "296 nM (active)"}
{"smiles": "O=C(O)c1ccc(Nc2ncc3c(n2)-c2ccc(Cl)cc2C(c2c(F)cccc2F)=NC3)cc1", "Potency": "590 nM (active)"}
{"smiles": "Cc1ccc2nc(NCCN)c3ncc(C)n3c2c1", "Potency": "4690 nM (active)"}
{"smiles": "O=C(O)C=Cc1ccc(Cn2ccnc2)cc1", "viability (percent of control)": "145%"}
{"smiles": "CC(=O)N1CCN(c2ccc(OCc3nn(C)c(C)c3-c3cccc4c(CCCOc5cccc6ccccc56)c(C(=O)O)n(Cc5cccnc5)c34)cc2)CC1", "Potency": "743 nM (active)"}
{"smiles": "NC1=N[C@H]2[C@H](CS[C@H]2CCCCC(=O)O)N1", "viability (percent of control)": "134% [at 23.2 µM]"}
{"smiles": "OCc1ccccc1O[C@@H]1O[C@H](CO)[C@H](O)[C@H](O)[C@H]1O", "viability (percent of control)": "143%"}
{"smiles": "OCCN1C[C@H](O)[C@@H](O)[C@H](O)[C@@H]1CO", "viability (percent of control)": "124%"}
{"smiles": "COC(=O)[C@@H]1CC2=CC(=O)CC[C@]2(C)[C@@]23O[C@@H]2C[C@@]2(C)[C@H](CC[C@@]24CCC(=O)O4)[C@@H]13", "viability (percent of control)": "118%"}
{"smiles": "CN[C@H](CC(C)C)C(=O)N[C@H]1C(=O)N[C@@H](CC(N)=O)C(=O)N[C@@H]2C(=O)N[C@H]3C(=O)N[C@H](C(=O)N[C@H](C(=O)O)c4cc(O)cc(O)c4-c4cc3ccc4O)[C@H](O)c3ccc(c(Cl)c3)Oc3cc2cc(c3O[C@@H]2O[C@H](CO)[C@@H](O)[C@H](O)[C@@H]2O[C@H]2C[C@](C)(N)[C@H](O)[C@H](C)O2)Oc2ccc(cc2Cl)[C@H]1O", "viability (percent of control)": "115%"}
{"smiles": "Cc1cn([C@@H]2O[C@H](CO)[C@@H](O)[C@H]2F)c(=O)[nH]c1=O", "viability (percent of control)": "121%"}
{"smiles": "Cc1ccccc1C(=O)Nc1ccc(C(=O)N2CCCC(O)c3cc(Cl)ccc32)c(C)c1", "note": "(stereo not given)", "viability (percent of control)": "108%"}
{"smiles": "CNC(=O)Nc1ccc(-c2nc(N3CC4CCC(C3)O4)c3cnn(C4CCC5(CC4)OCCO5)c3n2)cc1", "Potency": "7.4 nM (active)"}
{"smiles": "CN[C@H]1[C@@H](O)[C@@H]2O[C@@H]3O[C@H](C)CC(=O)[C@]3(O)O[C@@H]2[C@@H](NC)[C@H]1O", "Potency": "1050 nM (active)"}
{"smiles": "O=c1[nH]c(=O)n([C@H]2C[C@@H](O)[C@@H](CO)O2)cc1C=CBr", "viability (percent of control)": "124%"}
{"smiles": "C=Cc1c(C)c2cc3nc(cc4[nH]c(cc5nc(cc1[nH]2)C(C)=C5CCC(=O)O)c(CCC(=O)OC)c4C)[C@@]1(C)C3=CC=C(C(=O)OC)[C@H]1C(=O)OC", "Potency": "74.3 nM (active)"}
{"smiles": "CC(C)(O)CC[C@@H](O)[C@](C)(O)[C@H]1CC[C@@]2(O)C3=CC(=O)[C@@H]4C[C@@H](O)[C@@H](O)C[C@]4(C)[C@@H]3CC[C@]12C", "viability (percent of control)": "116%"}
{"smiles": "CCCCC(=O)O[C@]1(C(=O)CO)[C@@H](C)C[C@H]2[C@@H]3CCC4=CC(=O)C=C[C@]4(C)[C@@]3(F)[C@@H](O)C[C@@]21C", "viability (percent of control)": "118%"}
